Reference: PubChem BioAssay
The source made the active and inactive calls.

How the values were obtained:
[1] = compounds binding Alexa647 anti-His antibody – biochemical, small-molecule microarray, 635 nm fluorescence, artefact control for SMM control protein annotation, primary screen (AID 1128); conditions: higher = more signal;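 also: score merges feature fluorescence with signal-to-noise for each printed compound spot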
[2] = tested on: Human papillomavirus type 1a E7 protein (residues 1-88); experiment: HPV1a E7 small-molecule binders, primary screen, biochemical, small-molecule microarray, residues 1-88, 635 nm (AID 1129); conditions: small-molecule microarray binding, fluorescence 635 nm; higher = more signal
[3] = molecular target: Focal adhesion kinase 1 (Homo sapiens) (UniProt Q05397); experiment: PTK2 protein binding on printed compound slides – biochemical, small-molecule microarray, 635/667 nm fluorescence, BSA, DTT, primary screen (AID 1130); conditions: 635 nm fluorescence, higher = more signal;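 also: composite of spot emission at 667 nm and signal to noise over triplicate slides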
Focal adhesion kinase 1 (Homo sapiens), sequence (Q05397 whole entry, looked up): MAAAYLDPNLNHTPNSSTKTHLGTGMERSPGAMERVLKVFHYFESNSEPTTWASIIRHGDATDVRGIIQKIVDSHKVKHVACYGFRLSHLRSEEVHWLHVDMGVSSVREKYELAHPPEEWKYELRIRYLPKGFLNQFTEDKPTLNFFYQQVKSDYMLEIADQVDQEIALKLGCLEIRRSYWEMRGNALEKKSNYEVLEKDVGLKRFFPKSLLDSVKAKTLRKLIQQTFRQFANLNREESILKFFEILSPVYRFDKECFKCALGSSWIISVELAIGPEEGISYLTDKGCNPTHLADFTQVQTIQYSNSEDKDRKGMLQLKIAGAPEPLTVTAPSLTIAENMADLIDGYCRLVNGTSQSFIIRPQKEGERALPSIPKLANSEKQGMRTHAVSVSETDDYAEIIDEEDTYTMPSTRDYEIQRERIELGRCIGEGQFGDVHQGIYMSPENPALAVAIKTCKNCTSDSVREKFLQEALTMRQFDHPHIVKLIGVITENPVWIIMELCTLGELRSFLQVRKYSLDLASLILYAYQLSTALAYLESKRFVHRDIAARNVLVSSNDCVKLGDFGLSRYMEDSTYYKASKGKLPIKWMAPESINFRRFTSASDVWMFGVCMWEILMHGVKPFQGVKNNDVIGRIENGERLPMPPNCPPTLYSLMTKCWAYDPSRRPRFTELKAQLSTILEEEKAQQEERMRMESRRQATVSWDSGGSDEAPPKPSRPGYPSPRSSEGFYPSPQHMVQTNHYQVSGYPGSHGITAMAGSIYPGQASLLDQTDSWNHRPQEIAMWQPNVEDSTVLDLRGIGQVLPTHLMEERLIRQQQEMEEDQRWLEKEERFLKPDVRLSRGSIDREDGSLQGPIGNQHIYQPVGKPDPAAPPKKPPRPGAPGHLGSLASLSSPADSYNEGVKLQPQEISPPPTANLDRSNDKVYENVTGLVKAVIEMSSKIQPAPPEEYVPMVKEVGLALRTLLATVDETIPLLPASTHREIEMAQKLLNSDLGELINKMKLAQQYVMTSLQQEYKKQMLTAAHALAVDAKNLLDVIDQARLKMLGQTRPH

[4] = tested on: Fibrinogen (Alexa647-labelled); experiment: Alexa647-fibrinogen binding to printed small molecules – biochemical, small-molecule microarray, 635/667 nm fluorescence, artefact control for SMM control-protein annotation, profiling panel (AID 1131); conditions: fibrinogen-A647 binding fluorescence, higher = more signal;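 also: z-score merges 667 nm fluorescence with per-spot signal-to-noise over triplicate slides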
[5] = molecular target: Follistatin (Homo sapiens) (UniProt P19883); experiment: FST protein binding to printed compounds – biochemical, small-molecule microarray, 635/667 nm fluorescence, primary screen (AID 1132); conditions: 635 nm fluorescence, higher = more signal
Follistatin (Homo sapiens), sequence (P19883 whole entry, looked up): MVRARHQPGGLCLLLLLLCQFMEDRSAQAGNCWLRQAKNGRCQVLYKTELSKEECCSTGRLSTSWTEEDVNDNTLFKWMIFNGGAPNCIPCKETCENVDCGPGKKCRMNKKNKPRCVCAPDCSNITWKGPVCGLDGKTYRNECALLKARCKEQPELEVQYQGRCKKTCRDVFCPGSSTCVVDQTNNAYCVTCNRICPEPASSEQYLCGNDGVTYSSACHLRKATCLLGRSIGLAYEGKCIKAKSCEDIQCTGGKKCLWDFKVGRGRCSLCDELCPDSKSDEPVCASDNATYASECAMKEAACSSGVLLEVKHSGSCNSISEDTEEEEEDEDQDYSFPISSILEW

[6] = molecular target: Fibroblast growth factor 2 (Homo sapiens) (UniProt P09038); experiment: basic fibroblast growth factor binding to printed compounds – biochemical, small-molecule microarray, 635/667 nm fluorescence, primary screen (AID 1133); conditions: FGF2, fluorescence 635/667, higher = more signal
Fibroblast growth factor 2 (Homo sapiens), sequence (P09038 whole entry, looked up): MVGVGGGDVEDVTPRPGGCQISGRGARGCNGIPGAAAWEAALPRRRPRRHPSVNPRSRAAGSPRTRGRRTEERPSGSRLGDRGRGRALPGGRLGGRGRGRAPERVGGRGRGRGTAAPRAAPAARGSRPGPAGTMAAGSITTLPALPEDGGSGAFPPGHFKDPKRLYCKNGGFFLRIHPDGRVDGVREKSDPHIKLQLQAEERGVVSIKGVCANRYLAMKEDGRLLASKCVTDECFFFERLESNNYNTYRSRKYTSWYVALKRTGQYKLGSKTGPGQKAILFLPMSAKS

[7] = JC-1 mitochondrial potential readout, lung cancer cells – cell-based, A549, JC-1 fluorescence, basal, 24 h, 100 nL, profiling panel (AID 1138); conditions: higher = more signal;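 also: A549 lung adenocarcinoma cells under basal conditions with no added stimulus; test concentration not given here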
Lefty1 = Lefty1 protein binding to printed compounds – biochemical, small-molecule microarray, 635/667 nm fluorescence, primary screen (AID 1139); conditions: fluorescence 635/667, higher = more signal
[8] = tested on: wheat germ agglutinin (Triticum aestivum), Alexa647-labelled; experiment: Alexa647-WGA lectin binding to printed small molecules – biochemical, small-molecule microarray, 635/667 nm fluorescence, artefact control for SMM control-protein annotation, profiling panel (AID 1140); conditions: WGA-A647 binding, 635 nm fluorescence, higher = more signal;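 also: score merges 667 nm feature emission with signal to noise over triplicate slides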
[9] = molecular target: Luciferin 4-monooxygenase (Photinus pyralis) (UniProt P08659); experiment: inhibition of purified Photinus pyralis luciferase – biochemical, luminescence, purified enzyme, 2006 set, primary screen (AID 1141); conditions: purified firefly luciferase, SteadyGlo luminescence, 30 min; higher = more signal, called active from +8 up or from −8 down;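 also: cell-free assay with purified firefly luciferase at 100 ng per well in PBS; test concentration not given here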
Luciferin 4-monooxygenase (Photinus pyralis), sequence (P08659 whole entry, looked up): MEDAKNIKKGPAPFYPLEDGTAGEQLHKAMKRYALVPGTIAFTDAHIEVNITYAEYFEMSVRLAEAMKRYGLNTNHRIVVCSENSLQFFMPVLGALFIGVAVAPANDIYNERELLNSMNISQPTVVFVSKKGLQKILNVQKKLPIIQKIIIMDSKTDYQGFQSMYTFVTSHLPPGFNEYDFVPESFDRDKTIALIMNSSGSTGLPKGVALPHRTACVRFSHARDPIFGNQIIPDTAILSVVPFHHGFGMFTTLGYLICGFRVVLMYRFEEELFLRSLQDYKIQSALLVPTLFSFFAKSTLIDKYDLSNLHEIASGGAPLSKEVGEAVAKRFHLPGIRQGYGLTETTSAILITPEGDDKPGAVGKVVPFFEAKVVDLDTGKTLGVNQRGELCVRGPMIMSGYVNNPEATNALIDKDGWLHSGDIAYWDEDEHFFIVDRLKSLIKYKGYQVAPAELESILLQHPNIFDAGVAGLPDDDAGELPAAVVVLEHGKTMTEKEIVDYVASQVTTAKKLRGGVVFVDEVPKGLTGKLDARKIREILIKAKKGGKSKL

Compound | composite z-score [1] | composite z-score [2] | composite z-score [3] | composite z-score [4] | composite z-score [5] | composite z-score [6] | z-score [7] | composite z-score (Lefty1) | composite z-score [8] | z-score [9]
CCCCC(=C=CC[C@@H](O)c1ccc(OCCO)cc1)C[C@@H](O)COCc1ccccc1 | 0.0164 | -0.445 | -0.0498 | -1.01 | 1.31 | 0.567 | 1.72 | 0.973 | 0.614 | -1.58 (inactive)
COCCOC(=O)N1C(=O)[C@@]2(c3cc(C#CC4=CCCCC4)ccc31)[C@H](c1ccccc1OCCO)N1[C@H](c3ccccc3)[C@H](c3ccccc3)OC(=O)[C@H]1[C@@H]2C(=O)N1CCc2cc(OC)c(OC)cc2C1 | 0.891 | 1.2 | 0.204 | 0.764 | 1.28 | 0.917 | -0.682 | 0.555 | 0.441 | -1.97 (inactive)
NCCCCCCNC(=O)[C@H]1C[C@H]2C(=O)N[C@@H](Cc3ccccc3)C(=O)N2[C@H]1c1ccc(O)cc1 | 2.04 | 0.692 | 0.937 | 0.999 | 1.32 | 0.619 | -0.267 | 0.795 | 1.1 | 0.166 (inactive)
Cc1ccc(S[C@]2(C(=O)NCC(F)(F)F)CC(=O)N(Cc3ccccc3)[C@@H]2c2ccc(CO)cc2)cc1 | -0.951 | 0.389 | -0.0414 | -1.16 | -0.739 | -0.683 | -0.483 | -0.758 | -0.693 | 0.519 (inactive)
CC[C@H]1C2=C3C(CC[C@H]4C(OCc5ccc(F)cc5C(F)(F)F)OC[C@](C)([C@@H]34)N(C(=O)OC(C)(C)C)C2)C2COC(=O)OCC21 (stereo not given in full) | 0.0812 | 1.17 | 1.55 | 0.979 | 0.432 | -1.39 | 1.86 | -0.233 | 0.688 | -0.198 (inactive)
COC(=O)[C@@]1(Cc2ccccc2)[C@H]2c3cc(C(=O)N4CCCC4)n(Cc4cc(F)cc5c4OCOC5)c3C[C@H]2CN1C(=O)c1ccccc1 | 0.69 | 1.24 | 0.366 | 0.963 | -0.0178 | -0.575 | 0.487 | -0.359 | 0.711 | 0.827 (inactive)
C[C@@H]1ON(c2ccc(C(=O)OC(C)(C)C)cc2)[C@H](c2ccc(Br)cc2)[C@H]1C(=O)N1C(=O)OC[C@H]1Cc1ccccc1 | 0.405 | 1.05 | -0.204 | 0.97 | 0.7 | 0.734 | 1.59 | 0.822 | 0.377 | -0.874 (inactive)
CCOC(=O)[C@@H]1[C@@H]2C(=O)N(CC)C(=O)[C@@H]2C[C@@H]1Sc1ccccc1 | 1.62 | 1.2 | 0.592 | 0.462 | 0.329 | 0.0435 | -1.24 | 0.307 | 0.402 | 1.4 (inactive)
CC(=O)NCCCC[C@@H]1NC(=O)[C@@H]2C[C@H](C(=O)O)[C@H](c3ccc(O)cc3)N2C1=O | 2.07 | -1.12 | -0.58 | -0.408 | -0.893 | -1.15 | -0.61 | -1.71 | -0.885 | 0.75 (inactive)
COCCCNC(=O)[C@]1(CCC(=O)OC(C)(C)C)N=C(c2ccc(OCCCO)cc2)O[C@@H]1c1ccccc1 | 3.52 | 1.26 | 0.807 | 0.272 | 1.21 | -0.0959 | 0.229 | -0.989 | 1.12 | -0.127 (inactive)
CN(C)C(=O)[C@@]1(Cc2ccccc2N=[N+]=[N-])COC(c2ccc(OCCCO)cc2)=N1 | 0.869 | 1.22 | 0.947 | 1 | 1.32 | 1.76 | 1.76 | -0.349 | 0.51 | -3.71 (inactive)
NC(=O)NCC#Cc1ccc2c(c1)[C@]1(C(=O)N2)[C@H](C(=O)Nc2nc3ccccc3s2)[C@H]2C(=O)O[C@H](c3ccccc3)[C@H](c3ccccc3)N2[C@@H]1c1ccc(O)cc1 | -0.198 | 0.52 | 0.286 | 0.629 | 1.28 | 0.651 | -2.41 | 0.383 | 0.696 | -1.76 (inactive)
COCCOC(=O)N1C(=O)[C@@]2(c3cc(C#CC4(O)CCCCCC4)ccc31)[C@H](C(N)=O)[C@H]1C(=O)O[C@H](c3ccccc3)[C@H](c3ccccc3)N1[C@@H]2c1ccccc1OCCO | 1.84 | 1.22 | 0.988 | 0.662 | 1.17 | 1.56 | -0.994 | 0.569 | 0.26 | -0.806 (inactive)
O=C(NC1CC1)[C@@H]1c2ccccc2C(=O)N(Cc2ccccc2)[C@H]1c1ccc(CO)cc1 | 0.522 | 0.802 | -0.747 | 0.497 | 0.665 | 0.483 | 2.09 | 0.626 | 0.905 | 0.017 (inactive)
CCOC(=O)C[C@H]1[C@H](OC(=O)c2ccc(-c3ccccc3)cc2)[C@@H](NC(=O)c2ccc3ccccc3c2)c2cc(OCCCO)ccc2N1C(=O)c1ccc2ccccc2n1 | 0.558 | 0.921 | -0.152 | 0.735 | 0.458 | -0.141 | 0.329 | 0.367 | 0.209 | -0.704 (inactive)
CC1CC/C=C\[C@H]2OC34C=CCN(CCN5CCOCC5)C(=O)[C@H]3N(CCO)C(=O)[C@@H]4C2C(=O)O1 (stereo not given in full) | 2.67 | -0.959 | -0.583 | 0.187 | -0.361 | -0.0989 | -0.213 | -0.887 | -0.176 | 0.749 (inactive)
COc1ccccc1CN1C(=O)c2ccccc2[C@](Cc2ccccc2I)(C(=O)NC(C)C)[C@@H]1c1ccc(CO)cc1 | 1.94 | 1.24 | 0.629 | 0.983 | 1.14 | 0.506 | 1.86 | 0.773 | 1.16 | 1.35 (inactive)
CN1C(=O)C2C=CC(C(O)c3c(F)cccc3Cl)N(Nc3ccccc3)C2C1=O (stereo not given) | -0.0126 | -0.105 | 0.464 | 0.978 | 1.03 | -0.166 | 1.14 | -0.309 | 1.05 | 0.565 (inactive)
C=CCOC(=O)[C@H]1[C@@H]2C(=O)O[C@@H](c3ccccc3)[C@@H](c3ccccc3)N2[C@@H](c2ccc(OCCOC(=O)[C@H]3C[C@H]4C(=O)N[C@@H](Cc5ccccc5)C(=O)N4[C@H]3c3cccc(OCCO)c3)cc2)[C@]12C(=O)Nc1ccc(I)cc12 | 2.34 | 1.16 | 0.41 | 0.948 | 1.2 | 1.71 | -1.41 | 1.35 | 0.324 | -0.65 (inactive)
COc1cc(CO)cc(I)c1O[C@H]1C=C(C(=O)NCCO)C[C@@H](N(CC2CCCCC2)C(=O)c2ccc(C(F)(F)F)cc2)[C@@H]1O | 0.0463 | 0.621 | 0.0469 | 0.367 | 0.578 | 0.12 | 0.53 | 0.784 | 0.193 | -0.795 (inactive)
O=C(O)[C@H]1C[C@H]2C(=O)N3CCC[C@H]3C(=O)N2[C@H]1c1cccc(OCCO)c1 | 2.79 | 0.658 | -0.525 | 0.0871 | 1.32 | 0.871 | 1.95 | 0.232 | 0.227 | -1.97 (inactive)
COCCOC(=O)N1C(=O)[C@@]2(c3cc(C#CC4(O)CCCCCC4)ccc31)[C@H](C(=O)N1CCCCCCC1)[C@H]1C(=O)O[C@H](c3ccccc3)[C@H](c3ccccc3)N1[C@@H]2c1ccc(OCCO)cc1 | 2.68 | 1.24 | 1.13 | 0.95 | 1.49 | 1.77 | -1.18 | 1.7 | 1.09 | -2.13 (inactive)
C=C(COC)/C(=C/C[C@@H](OC(=O)c1ccncc1)c1ccc(CO)o1)c1cnc2ccccc2c1 | 1.87 | 1.22 | 0.268 | 0.973 | 1.47 | 1.61 | -0.557 | 1.67 | 1.56 | -2.96 (inactive)
COc1cc2c(cc1O)C(C)N(Cc1cc3c(cc1Br)OCO3)CC2 (stereo not given) | -0.408 | -1.4 | -0.618 | -1.01 | -0.381 | -0.437 | -0.472 | -0.46 | -0.55 | -0.499 (inactive)
COCCOC(=O)N1C(=O)[C@@]2(c3cc(C#CC4=CCCCC4)ccc31)[C@H](C(=O)N1CCN(c3ncccn3)CC1)[C@H]1C(=O)O[C@H](c3ccccc3)[C@H](c3ccccc3)N1[C@@H]2c1ccc(O)cc1 | 1.26 | 1.19 | 0.778 | 0.804 | 1.21 | 0.29 | -1.05 | 0.819 | 1.11 | -0.94 (inactive)
C[C@H]1ON(c2ccc(C(=O)OC(C)(C)C)cc2)[C@@H](c2ccc(O)cc2)[C@@H]1C(=O)N1C(=O)OC[C@@H]1c1ccccc1 | 0.82 | 1.13 | 0.429 | 0.935 | 1.22 | 1.4 | -0.802 | 0.724 | 0.38 | -0.587 (inactive)
O=C1O[C@@H](c2ccccc2)[C@@H](c2ccccc2)N2[C@@H](c3ccc(O)cc3)[C@]3(C(=O)Nc4ccc(C#CCCO)cc43)[C@@H](C(=O)NC[C@H](O)c3ccccc3)[C@H]12 | 0.206 | -0.386 | -0.141 | -1.38 | -0.162 | -1.11 | -1.57 | 0.0328 | 1.12 | 0.411 (inactive)
CCOC(=CC(=O)OC)CC(O)c1cccc(Cl)c1 (stereo not given) | 1.83 | 1.15 | 0.702 | -0.76 | -0.23 | -0.745 | 1.32 | -0.417 | 1.22 | -0.135 (inactive)
CCCNC(=O)[C@@]1(c2ccc([N+](=O)[O-])cc2)CC(=O)N(C2CCCCC2)[C@@H]1c1ccc(CO)cc1I | 2.18 | 0.949 | 0.178 | 0.34 | 1.21 | 1.52 | 1.4 | 1.01 | 1.1 | -0.424 (inactive)
